# PubChem BioAssay (EPA / NIEHS)
# Inconclusive results are not listed. Active and inactive are the calls of the source. How the source made its calls, unless noted: active means hit-call score of the fitted dose curve at least 0.9, where 1 is the maximum; inactive means score below 0.9.
# How the values were obtained:
# [1] = biological target: Hypoxia-inducible factor 1-alpha (Homo sapiens) (UniProt Q16665); assay: ATG_HIF1a_CIS: Attagene CIS-FACTORIAL HepG2 Assay for human Hypoxia Inducible Factor 1 (HIF1A) (AID 2282951); conditions: HepG2 Attagene cis-factorial HIF1a reporter transcription; actives raise or lower the signal
# Chain of Hypoxia-inducible factor 1-alpha (Homo sapiens) (Q16665 whole entry, looked up): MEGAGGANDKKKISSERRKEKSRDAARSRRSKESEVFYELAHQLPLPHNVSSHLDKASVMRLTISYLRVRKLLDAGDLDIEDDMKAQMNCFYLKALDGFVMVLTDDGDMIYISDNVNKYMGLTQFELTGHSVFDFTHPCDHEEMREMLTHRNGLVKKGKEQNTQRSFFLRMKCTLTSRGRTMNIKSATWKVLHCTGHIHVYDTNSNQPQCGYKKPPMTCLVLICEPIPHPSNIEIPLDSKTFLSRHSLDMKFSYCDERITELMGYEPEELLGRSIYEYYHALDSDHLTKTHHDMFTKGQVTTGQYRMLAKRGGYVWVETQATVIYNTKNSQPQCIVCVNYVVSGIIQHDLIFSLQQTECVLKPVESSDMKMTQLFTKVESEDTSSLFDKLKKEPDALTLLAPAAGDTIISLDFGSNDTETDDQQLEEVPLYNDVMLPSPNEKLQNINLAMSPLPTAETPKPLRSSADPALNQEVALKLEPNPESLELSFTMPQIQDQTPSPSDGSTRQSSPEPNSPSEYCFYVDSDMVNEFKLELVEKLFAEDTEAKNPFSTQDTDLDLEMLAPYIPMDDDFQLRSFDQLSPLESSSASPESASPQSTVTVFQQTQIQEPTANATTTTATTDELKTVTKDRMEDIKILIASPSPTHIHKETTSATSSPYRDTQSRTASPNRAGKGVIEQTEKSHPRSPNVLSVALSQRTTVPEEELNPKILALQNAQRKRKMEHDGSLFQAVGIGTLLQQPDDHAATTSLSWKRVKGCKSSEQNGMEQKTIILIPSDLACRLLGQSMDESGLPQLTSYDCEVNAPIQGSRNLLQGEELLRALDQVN
# In short: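 Dosed 24 h, transfected HepG2 cells yielded total RNA whose reporter transcripts were RT-PCR-amplified and sized by capillary electrophoresis using fluorescent labelling; DMSO defined baseline, with gain and loss of signal both fitted.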
# [2] = biological target: Hepatocyte nuclear factor 6 (Homo sapiens) (UniProt Q9UBC0); assay: ATG_HNF6_CIS: Attagene CIS-FACTORIAL HepG2 Assay for human Hepatocyte Nuclear Factor 6 (HNF6) (AID 2282952); conditions: HepG2 Attagene cis-factorial HNF6 reporter transcription; actives raise or lower the signal
# Chain of Hepatocyte nuclear factor 6 (Homo sapiens) (Q9UBC0 whole entry, looked up, the tested form may be a part): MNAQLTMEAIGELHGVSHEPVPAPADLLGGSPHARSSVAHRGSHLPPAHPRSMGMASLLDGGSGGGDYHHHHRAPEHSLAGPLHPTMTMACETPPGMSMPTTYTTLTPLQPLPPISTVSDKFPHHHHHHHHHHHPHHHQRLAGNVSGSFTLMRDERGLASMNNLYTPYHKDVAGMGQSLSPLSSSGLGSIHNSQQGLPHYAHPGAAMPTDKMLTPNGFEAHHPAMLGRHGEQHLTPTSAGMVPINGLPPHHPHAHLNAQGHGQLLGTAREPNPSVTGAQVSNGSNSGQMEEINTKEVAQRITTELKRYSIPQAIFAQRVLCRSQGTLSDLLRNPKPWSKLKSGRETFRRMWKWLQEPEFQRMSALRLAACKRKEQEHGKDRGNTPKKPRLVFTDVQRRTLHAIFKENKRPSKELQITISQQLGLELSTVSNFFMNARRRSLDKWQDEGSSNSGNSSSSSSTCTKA
# In short: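 Twenty-four-hour chemical treatment of reporter-transfected HepG2 cells precedes RNA isolation, DNase-treated reverse transcription and PCR of reporter sequences. Labelled fragments are sized by capillary electrophoresis and fitted bidirectionally versus DMSO.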
# [3] = biological target: Heat shock factor protein 1 (Homo sapiens) (UniProt Q00613); assay: ATG_HSE_CIS: Attagene CIS-FACTORIAL HepG2 Assay for human Heat Shock Transcription Factor 1 (HSE) (AID 2282953); conditions: HepG2 HSE cis-reporter, Attagene RNA transcription; actives raise or lower the signal
# Chain of Heat shock factor protein 1 (Homo sapiens) (Q00613 whole entry, looked up): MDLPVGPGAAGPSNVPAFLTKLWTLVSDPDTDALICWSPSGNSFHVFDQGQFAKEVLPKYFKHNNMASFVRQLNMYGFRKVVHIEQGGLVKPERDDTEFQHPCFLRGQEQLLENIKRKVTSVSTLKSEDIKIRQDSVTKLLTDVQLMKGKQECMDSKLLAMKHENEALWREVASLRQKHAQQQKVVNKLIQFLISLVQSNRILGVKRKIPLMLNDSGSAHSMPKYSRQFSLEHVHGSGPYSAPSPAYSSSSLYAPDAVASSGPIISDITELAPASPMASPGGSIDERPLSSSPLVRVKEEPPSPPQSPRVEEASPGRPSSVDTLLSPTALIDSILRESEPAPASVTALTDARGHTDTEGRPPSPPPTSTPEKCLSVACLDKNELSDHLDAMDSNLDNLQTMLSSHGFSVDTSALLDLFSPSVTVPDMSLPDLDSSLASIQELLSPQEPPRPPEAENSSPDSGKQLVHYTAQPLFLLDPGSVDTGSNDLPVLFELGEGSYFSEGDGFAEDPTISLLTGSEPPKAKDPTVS
# In short: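 Using HepG2 with transfected cis-driven reporter constructs, compound effects on endogenous factor activity are scored as reporter mRNA change at 24 h. Detection: RT-PCR, HpaI digestion, capillary electrophoresis; bidirectional fitting to DMSO.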
# [4] = ATG_MRE_CIS: Attagene CIS-FACTORIAL HepG2 Assay for human Metal Responsive Element (MRE) (AID 2282954); conditions: HepG2 MRE cis-reporter transcription, Attagene multiplex; actives raise or lower the signal
# In short: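 RT-PCR/capillary electrophoresis readout of reporter mRNA, 24 h post-dosing, in HepG2 cells transfected with multiplexed cis-regulated reporter constructs. Gain or loss of signal fitted bidirectionally against DMSO baseline.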
# [5] = ATG_PBREM_CIS: Attagene CIS-FACTORIAL HepG2 Assay for human Phenobarbital-responsive Enhancer Module (PBREM) (AID 2282955); conditions: HepG2 PBREM cis-reporter, Attagene multiplexed transcription; actives raise or lower the signal
# In short: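 Transfected liver-derived HepG2 cells exposed 24 h; PBREM reporter transcript quantified via RT-PCR and capillary electrophoresis, with activity in either direction referenced to DMSO.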
# [6] = ATG_PXRE_CIS: Attagene CIS-FACTORIAL HepG2 Assay for human Pregnane X Receptor Element (PXRE) (AID 2282957); conditions: HepG2 Attagene CIS-FACTORIAL PXRE reporter, mRNA; actives raise or lower the signal
# In short: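 Bidirectional activity, baselined to DMSO, derived from reporter mRNA fluorescence (RT-PCR plus capillary electrophoresis) in HepG2 cells bearing cis-promoter reporter units, 24 h exposure.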
# [7] = ATG_PPRE_CIS: Attagene CIS-FACTORIAL HepG2 Assay for human Peroxisome Proliferator-activated Response Element (PPRE) (AID 2282958); conditions: HepG2 PPRE cis-element reporter, Attagene transcription factor profiling; actives raise or lower the signal
# In short: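 Measured endpoint: PPRE-controlled reporter mRNA, detected by RT-PCR and capillary electrophoresis fluorescence, from transiently transfected HepG2 cells 24 h after dosing. Curves fitted in both directions using DMSO baseline.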
# [8] = ATG_RORE_CIS: Attagene CIS-FACTORIAL HepG2 Assay for human RAR-related Orphan Receptor Element (RORE) (AID 2282959); conditions: HepG2 Attagene cis-factorial RORE reporter, mRNA; actives raise or lower the signal
# In short: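 Transiently transfected HepG2 reporter cells were treated 24 h. Reporter transcripts were detected by RT-PCR and capillary electrophoresis, with bidirectional fitting against DMSO.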
# [9] = ATG_Sox_CIS: Attagene CIS-FACTORIAL HepG2 Assay for human SRY-box transcription factor (SOX) (AID 2282960); conditions: HepG2 Attagene cis-factorial SOX reporter, mRNA; actives raise or lower the signal
# In short: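 Gain- or loss-of-signal endpoint, fitted bidirectionally with DMSO as negative control. Based on reporter mRNA from transfected HepG2 cells harvested 24 h post-treatment and quantified via RT-PCR and capillary electrophoresis.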
# [10] = biological target: Transcription factor Sp1 (Homo sapiens) (UniProt P08047); assay: ATG_Sp1_CIS: Attagene CIS-FACTORIAL HepG2 Assay for human Specificity Protein 1 (Sp1) (AID 2282961); conditions: HepG2 Sp1 cis-reporter transcription, actives raise or lower the signal
# Chain of Transcription factor Sp1 (Homo sapiens) (P08047 whole entry, looked up, the tested form may be a part): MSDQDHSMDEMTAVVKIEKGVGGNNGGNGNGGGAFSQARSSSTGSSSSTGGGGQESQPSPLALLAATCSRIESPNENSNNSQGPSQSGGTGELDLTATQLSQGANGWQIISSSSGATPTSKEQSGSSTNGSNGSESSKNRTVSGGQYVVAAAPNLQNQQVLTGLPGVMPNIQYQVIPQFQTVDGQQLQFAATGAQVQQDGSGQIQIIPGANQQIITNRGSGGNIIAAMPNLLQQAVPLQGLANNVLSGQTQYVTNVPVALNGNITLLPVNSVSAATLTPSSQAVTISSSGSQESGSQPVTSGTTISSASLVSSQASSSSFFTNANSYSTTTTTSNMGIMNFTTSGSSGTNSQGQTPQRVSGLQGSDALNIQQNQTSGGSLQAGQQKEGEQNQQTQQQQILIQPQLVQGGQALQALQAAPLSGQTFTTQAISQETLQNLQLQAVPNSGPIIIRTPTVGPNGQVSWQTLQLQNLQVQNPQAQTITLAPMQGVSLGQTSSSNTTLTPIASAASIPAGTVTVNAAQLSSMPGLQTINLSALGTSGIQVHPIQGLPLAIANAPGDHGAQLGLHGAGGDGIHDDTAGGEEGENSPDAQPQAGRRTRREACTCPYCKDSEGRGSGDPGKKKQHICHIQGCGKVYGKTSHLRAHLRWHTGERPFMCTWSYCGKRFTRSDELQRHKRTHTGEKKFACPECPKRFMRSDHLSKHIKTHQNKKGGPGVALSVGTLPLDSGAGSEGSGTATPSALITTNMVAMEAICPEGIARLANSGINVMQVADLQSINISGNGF
# In short: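 Endpoint reflects endogenous Sp1 transcriptional activity, not an exogenous fusion protein: HepG2 cells with transfected cis-regulated reporters, 24 h dosing, RT-PCR/capillary electrophoresis mRNA read-out, DMSO-normalised bidirectional fit.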
# [11] = ATG_SREBP_CIS: Attagene CIS-FACTORIAL HepG2 Assay for human Sterol Regulatory Element Binding (SREBP) (AID 2282962); conditions: HepG2 Attagene cis-factorial SREBP reporter, mRNA; actives raise or lower the signal
# In short: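 Endogenous SREBP activity read as cis-element-driven reporter transcript in transiently transfected HepG2, 24 h post-dosing; quantified via RT-PCR plus capillary electrophoresis of fluorescent fragments. Gain or loss of signal fitted relative to DMSO baseline.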
# [12] = biological target: Signal transducer and activator of transcription 3 (Homo sapiens) (UniProt P40763); assay: ATG_STAT3_CIS: Attagene CIS-FACTORIAL HepG2 Assay for human Signal Transducer and Activator of Transcription 3 (STAT3) (AID 2282963); conditions: HepG2, Attagene cis-factorial STAT3 reporter transcription; actives raise or lower the signal
# Chain of Signal transducer and activator of transcription 3 (Homo sapiens) (P40763 whole entry, looked up, the tested form may be a part): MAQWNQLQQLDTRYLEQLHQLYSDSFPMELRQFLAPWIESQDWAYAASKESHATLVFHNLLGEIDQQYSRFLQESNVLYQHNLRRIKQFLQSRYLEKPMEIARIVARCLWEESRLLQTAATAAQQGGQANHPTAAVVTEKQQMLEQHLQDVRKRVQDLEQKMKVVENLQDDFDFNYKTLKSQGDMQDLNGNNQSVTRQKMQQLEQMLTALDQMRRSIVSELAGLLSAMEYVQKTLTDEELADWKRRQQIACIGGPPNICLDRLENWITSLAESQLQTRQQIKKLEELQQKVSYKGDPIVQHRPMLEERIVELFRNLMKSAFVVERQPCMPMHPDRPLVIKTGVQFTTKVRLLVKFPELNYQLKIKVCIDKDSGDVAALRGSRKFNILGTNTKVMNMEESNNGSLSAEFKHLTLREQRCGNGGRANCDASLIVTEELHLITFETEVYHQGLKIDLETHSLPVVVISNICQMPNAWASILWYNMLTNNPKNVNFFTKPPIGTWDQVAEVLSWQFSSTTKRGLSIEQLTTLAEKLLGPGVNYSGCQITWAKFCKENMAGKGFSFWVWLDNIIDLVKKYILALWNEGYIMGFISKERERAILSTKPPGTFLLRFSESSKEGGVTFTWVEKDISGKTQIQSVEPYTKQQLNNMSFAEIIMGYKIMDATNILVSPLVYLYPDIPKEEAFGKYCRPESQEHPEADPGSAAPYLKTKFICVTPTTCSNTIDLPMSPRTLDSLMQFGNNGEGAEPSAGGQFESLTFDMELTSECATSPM
# In short: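 Readout: fluorescent reporter mRNA fragments resolved by capillary electrophoresis. Setup: HepG2 transfected with MRTUs reporting endogenous transcription-factor activity, dosed 24 h. Gain or loss of signal fitted bidirectionally against DMSO control.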
# [13] = ATG_TCF_b_cat_CIS: Attagene CIS-FACTORIAL HepG2 Assay for human T-Cell-Factor with beta-catenin (TCF/b-cat) (AID 2282965); conditions: HepG2 TCF/beta-catenin cis-reporter transcription, actives raise or lower the signal
# In short: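 HepG2, transient MRTU transfection, cis-element-driven reporters (endogenous TFs). 24 h compound exposure. Readout: reporter mRNA by RT-PCR + 6-FAM primer extension, HpaI digest, capillary electrophoresis. Gain/loss fit vs DMSO baseline.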
# [14] = ATG_TAL_CIS: Attagene CIS-FACTORIAL HepG2 Assay for human TAL Basal Promoter (AID 2282966); conditions: HepG2 Attagene cis-factorial TAL promoter reporter; actives raise or lower the signal;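 further: background control endpoint measuring basal TAL promoter reporter mRNA not a specific factor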
# In short: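 Human hepatoma HepG2 cells, transfected with promoter-regulated reporter units, were treated 24 h. Reporter transcript levels, measured through RT-PCR and capillary electrophoresis, were fitted for gain or loss relative to DMSO.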
# [15] = ATG_TGFb_CIS: Attagene CIS-FACTORIAL HepG2 Assay for human Transforming Growth Factor (TGF) (AID 2282967); conditions: HepG2 Attagene CIS TGFb reporter, mRNA transcription; actives raise or lower the signal
# In short: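 After a 24-hour incubation with compound, transfected HepG2 cells were lysed for RNA; reporter cDNA was amplified, fluorescently end-labeled and separated by CE. DMSO served as baseline for bidirectional fits.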
# [16] = ATG_VDRE_CIS: Attagene CIS-FACTORIAL HepG2 Assay for human Vitamin D Receptor Element (VDRE) (AID 2282968); conditions: HepG2 VDRE cis-reporter transcription, actives raise or lower the signal
# In short: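 Transient MRTU transfection of HepG2, 24 h compound exposure. Readout: reporter transcripts via RT-PCR and capillary electrophoresis, fluorescence. Bidirectional fit vs DMSO.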
# [17] = biological target: Nuclear receptor subfamily 1 group I member 3 (Homo sapiens) (UniProt Q14994); assay: ATG_CAR_TRANS: Attagene TRANS-FACTORIAL HepG2 Assay for human Constitutive Androstane Receptor (CAR) (AID 2282969; active means hit-call score of the fitted dose curve at least 0.9, where 1 is the maximum;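 further: activators raise reporter mRNA above DMSO so AC50 marks induction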); conditions: HepG2 Attagene TRANS-FACTORIAL CAR reporter
# Chain of Nuclear receptor subfamily 1 group I member 3 (Homo sapiens) (Q14994 whole entry, looked up, the tested form may be a part): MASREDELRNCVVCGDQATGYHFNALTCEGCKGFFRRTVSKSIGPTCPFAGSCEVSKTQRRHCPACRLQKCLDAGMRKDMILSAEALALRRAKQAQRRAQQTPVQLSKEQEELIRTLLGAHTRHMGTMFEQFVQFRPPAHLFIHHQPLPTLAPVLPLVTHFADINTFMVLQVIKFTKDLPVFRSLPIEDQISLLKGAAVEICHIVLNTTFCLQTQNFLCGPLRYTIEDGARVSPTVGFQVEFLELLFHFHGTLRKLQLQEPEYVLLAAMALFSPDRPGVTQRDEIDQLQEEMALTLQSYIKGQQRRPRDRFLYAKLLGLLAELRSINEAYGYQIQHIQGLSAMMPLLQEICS
# In short: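 Transiently transfected HepG2, multiplex TRANS reporters (CAR-Gal4 chimera driving GAL4-UAS reporter). 24 h dosing. Readout: reporter transcript by RT-PCR + capillary electrophoresis, fluorescence intensity; positive direction vs DMSO.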
# [18] = biological target: Paired box protein Pax-6 (Homo sapiens) (UniProt P26367); assay: ATG_Pax6_CIS: Attagene CIS-FACTORIAL HepG2 Assay for human Paired Box 6 (PAX6) (AID 2282956); conditions: HepG2 CIS-FACTORIAL PAX6 reporter transcription, RNA readout; actives raise or lower the signal
# Chain of Paired box protein Pax-6 (Homo sapiens) (P26367 whole entry, looked up): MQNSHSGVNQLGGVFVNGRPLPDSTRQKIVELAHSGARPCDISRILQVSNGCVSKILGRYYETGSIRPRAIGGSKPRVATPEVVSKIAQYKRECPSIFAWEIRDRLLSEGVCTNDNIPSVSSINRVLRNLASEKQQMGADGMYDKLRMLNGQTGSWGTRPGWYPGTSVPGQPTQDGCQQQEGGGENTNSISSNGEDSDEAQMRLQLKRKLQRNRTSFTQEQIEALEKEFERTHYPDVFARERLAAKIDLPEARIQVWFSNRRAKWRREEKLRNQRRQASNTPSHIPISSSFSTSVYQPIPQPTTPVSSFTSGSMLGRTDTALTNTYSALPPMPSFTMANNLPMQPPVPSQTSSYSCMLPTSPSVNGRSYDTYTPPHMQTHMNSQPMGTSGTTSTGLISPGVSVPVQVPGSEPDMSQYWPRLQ
# In short: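 Read-out is reporter transcript level, measured by RT-PCR with fluorescent primer extension and capillary electrophoresis after 24 h dosing of transfected HepG2 cells. Activity in either direction fitted relative to DMSO control.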
# [19] = ATG_TA_CIS: Attagene CIS-FACTORIAL HepG2 Assay for human TA Basal Promoter (AID 2282964); conditions: HepG2 Attagene CIS-factorial TA basal promoter reporter; actives raise or lower the signal
# In short: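 Transient MRTU transfection of HepG2 preceded 24 h compound exposure. Reporter mRNA levels were then read by RT-PCR with capillary electrophoresis, and this background-control endpoint was fitted bidirectionally to DMSO.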
# [20] = biological target: Estrogen receptor (Homo sapiens) (UniProt P03372); assay: ATG_ERa_TRANS: Attagene TRANS-FACTORIAL HepG2 Assay for human Estrogen Receptor alpha (ERa) (AID 2282970; active means hit-call score of the fitted dose curve at least 0.9, where 1 is the maximum); conditions: HepG2 Attagene TRANS ERa GAL4 reporter, mRNA
# Chain of Estrogen receptor (Homo sapiens) (P03372 whole entry, looked up, the tested form may be a part): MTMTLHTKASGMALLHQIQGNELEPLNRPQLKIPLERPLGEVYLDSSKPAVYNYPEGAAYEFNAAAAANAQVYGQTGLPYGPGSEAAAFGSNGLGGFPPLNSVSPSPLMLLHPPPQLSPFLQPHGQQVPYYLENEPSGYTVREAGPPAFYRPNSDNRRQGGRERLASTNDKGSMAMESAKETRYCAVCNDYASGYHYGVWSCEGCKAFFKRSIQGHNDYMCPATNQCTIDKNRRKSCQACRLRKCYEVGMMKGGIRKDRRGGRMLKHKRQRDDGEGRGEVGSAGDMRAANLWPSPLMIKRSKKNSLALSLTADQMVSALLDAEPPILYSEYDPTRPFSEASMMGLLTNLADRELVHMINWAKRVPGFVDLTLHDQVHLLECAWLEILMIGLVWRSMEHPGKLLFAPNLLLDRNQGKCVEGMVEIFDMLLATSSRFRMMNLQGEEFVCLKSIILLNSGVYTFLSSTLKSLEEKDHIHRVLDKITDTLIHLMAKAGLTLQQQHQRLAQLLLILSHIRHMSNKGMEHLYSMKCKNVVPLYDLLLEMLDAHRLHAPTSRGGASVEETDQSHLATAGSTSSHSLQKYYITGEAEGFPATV
# In short: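 Signal derives from fluorescence of labelled reporter PCR fragments separated by capillary electrophoresis. HepG2 cells transiently carrying multiple GAL4-UAS reporter units were treated 24 hours, and induction above DMSO baseline was fitted as activity.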
compound,measurement,setting,value
OC(Cc1ccccc1Cl)(Cn1cncn1)C1(Cl)CC1 (stereo not given),outcome,[1],inactive
same,outcome,[2],inactive
same,outcome,[3],inactive
same,AC50,[4],37.3 µM (active)
same,AC50,[5],19.8 µM (active)
same,AC50,[6],8.32 µM (active)
same,outcome,[7],inactive
same,outcome,[8],inactive
same,outcome,[9],inactive
same,outcome,[10],inactive
same,outcome,[11],inactive
same,outcome,[12],inactive
same,outcome,[13],inactive
same,outcome,[14],inactive
same,outcome,[15],inactive
same,AC50,[16],26 µM (active)
same,outcome,[17],inactive
c1ccc2c(c1)Oc1ccccc1O2,outcome,[1],inactive
same,outcome,[2],inactive
same,outcome,[3],inactive
same,outcome,[4],inactive
same,outcome,[5],inactive
same,outcome,[18],inactive
same,AC50,[6],75.9 µM (active)
same,outcome,[8],inactive
same,outcome,[9],inactive
same,outcome,[10],inactive
same,outcome,[11],inactive
same,outcome,[12],inactive
same,outcome,[19],inactive
same,outcome,[13],inactive
same,outcome,[14],inactive
same,outcome,[15],inactive
same,outcome,[16],inactive
same,outcome,[17],inactive
O=S(=O)(Oc1ccc(Cl)cc1)c1ccc(Cl)cc1,outcome,[1],inactive
same,outcome,[2],inactive
same,outcome,[3],inactive
same,AC50,[4],53.3 µM (active)
same,AC50,[5],10.8 µM (active)
same,AC50,[6],5.87 µM (active)
same,outcome,[7],inactive
same,outcome,[8],inactive
same,outcome,[9],inactive
same,outcome,[10],inactive
same,outcome,[11],inactive
same,outcome,[12],inactive
same,outcome,[19],inactive
same,outcome,[13],inactive
same,outcome,[14],inactive
same,AC50,[15],63.8 µM (active)
same,outcome,[17],inactive
CC1(C)COP(Oc2ccccc2)OC1,outcome,[1],inactive
same,outcome,[2],inactive
same,outcome,[3],inactive
same,outcome,[4],inactive
same,outcome,[5],inactive
same,outcome,[18],inactive
same,outcome,[6],inactive
same,outcome,[8],inactive
same,outcome,[9],inactive
same,outcome,[10],inactive
same,outcome,[11],inactive
same,outcome,[12],inactive
same,outcome,[19],inactive
same,outcome,[13],inactive
same,outcome,[14],inactive
same,outcome,[15],inactive
same,outcome,[16],inactive
C=CC(=O)NC(C)(C)CC(C)=O,outcome,[1],inactive
same,outcome,[2],inactive
same,outcome,[3],inactive
same,outcome,[4],inactive
same,outcome,[5],inactive
same,outcome,[6],inactive
same,outcome,[7],inactive
same,outcome,[8],inactive
same,outcome,[9],inactive
same,outcome,[10],inactive
same,outcome,[11],inactive
same,outcome,[12],inactive
same,outcome,[19],inactive
same,outcome,[13],inactive
same,outcome,[14],inactive
same,outcome,[15],inactive
same,outcome,[16],inactive
same,outcome,[17],inactive
CCOCn1c(-c2ccc(Cl)cc2)c(C#N)c(Br)c1C(F)(F)F,outcome,[1],inactive
same,AC50,[2],184 µM (active)
same,AC50,[3],53.2 µM (active)
same,AC50,[4],34.7 µM (active)
same,outcome,[5],inactive
same,AC50,[6],0.46 µM (active)
same,AC50,[7],4.17 µM (active)
same,AC50,[8],3.54 µM (active)
same,AC50,[9],30.4 µM (active)
same,AC50,[10],30.6 µM (active)
same,AC50,[11],49 µM (active)
same,AC50,[12],142 µM (active)
same,outcome,[19],inactive
same,AC50,[13],7.11 µM (active)
same,outcome,[14],inactive
same,AC50,[15],25.6 µM (active)
same,AC50,[16],1.79 µM (active)
same,outcome,[17],inactive
same,outcome,[20],inactive
CCN(CCO)CCO,outcome,[1],inactive
same,outcome,[2],inactive
same,outcome,[3],inactive
same,outcome,[4],inactive
same,outcome,[5],inactive
same,AC50,[6],27.2 µM (active)
same,outcome,[7],inactive
same,outcome,[8],inactive
same,outcome,[9],inactive
same,outcome,[10],inactive
same,outcome,[11],inactive
same,outcome,[12],inactive
same,outcome,[19],inactive
same,outcome,[13],inactive
same,outcome,[14],inactive
same,outcome,[15],inactive
same,outcome,[16],inactive
Nc1ncn[nH]1,outcome,[1],inactive
same,outcome,[2],inactive
same,outcome,[3],inactive
same,outcome,[4],inactive
same,outcome,[5],inactive
same,outcome,[6],inactive
same,outcome,[7],inactive
same,outcome,[8],inactive
same,outcome,[9],inactive
same,outcome,[10],inactive
same,outcome,[11],inactive
same,outcome,[12],inactive
same,outcome,[19],inactive
same,outcome,[13],inactive
same,outcome,[14],inactive
same,outcome,[15],inactive
same,outcome,[17],inactive
